Entries with a potency or affinity are not part of this list. Results filed as inconclusive are left out.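 Rule for the calls: active = in every test run, a fitted half-maximal concentration for signal decrease at or below twice the highest tested concentration; inconclusive = runs disagree, flat 30 to 70% decrease, or poor fit; inactive = the rest.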
Assay: miR-122 activators in hepatoma reporter cells, dose response, cell-based, Huh7 psiCHECK-miR122, Renilla luciferase, cherry-picked (AID 651956);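 note: Renilla luciferase from a miR-122 sensor reporter so lower signal means miR-122 activation; 0% = median neutral control wells and -100% = median positive control wells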
Settings: 48 h; series mostly up to 35 µM; activity change, negative = signal decrease: at the top concentration

Activity change, negative = signal decrease, inactive:
CCCNC(=O)Nc1ccc2c(c1)C(=O)N(C)[C@@H]1CC[C@H](CC(=O)NCC3CCCCC3)O[C@H]1CO2 -47.3%
COCC(=O)N(C)C[C@@H]1[C@@H](c2ccccc2)[C@H](CO)N1C(=O)Cc1ccncc1 -13.1% [at 30 µM]
C[C@@H]1CN([C@H](C)CO)S(=O)(=O)c2ccc(C3=CCCC3)cc2O[C@@H]1CN(C)C(=O)c1ccc(F)cc1 -60.6%
COCC(=O)Nc1ccc2c(c1)C(=O)N(C)[C@@H]1CC[C@H](CC(=O)NCc3ccccc3F)O[C@H]1CO2 372%
CCC(=O)N1[C@H](CO)[C@H](c2ccccc2)[C@@H]1CN(CC)C(=O)c1ccccc1 -26.6%
COc1ccc(NS(=O)(=O)c2ccc(NC(=O)C(C)(C(F)(F)F)C(F)(F)F)cc2)nn1 -17.6%
O=C(COC(=O)c1ccccc1)Nc1cc(Cl)ccc1Oc1ccccc1 -24.7%
Cc1cnc(NC(=O)c2cc3c(C)nn(-c4ccccc4)c3s2)s1 -11.8%
CCC(=O)Nc1ccc2c(c1)C(=O)N(C)[C@@H]1CC[C@H](CC(=O)NCCN3CCCCC3)O[C@H]1CO2 -46.3%
C/C=C/c1ccc([C@H]2[C@@H](CO)N(Cc3ccccn3)[C@H]2CNC(C)=O)cc1 -24.4%
COc1ccccc1C#Cc1ccc2c(c1)O[C@H](CN(C)Cc1cccnc1)[C@H](C)CN([C@@H](C)CO)S2(=O)=O -96.7%
CC(=O)N1[C@H](CNC(=O)C2CC2)[C@H](c2ccc(-c3cccc(F)c3)cc2)[C@@H]1CO 0%
CO[C@H]1CN(C)C(=O)c2cc(NC(=O)c3ccccc3F)ccc2OC[C@@H](C)N(C)C[C@@H]1C -13.2%

Source: PubChem BioAssay AID651956 (Broad Institute, 2012)
